According to PubChem BioAssay (EPA / NIEHS):
Records with an inconclusive call do not appear. Calls of active or inactive are those of the source. Rule for the calls, unless noted: active = hit-call score of the fitted dose curve at least 0.9, where 1 is the maximum; inconclusive = response in the unintended direction; inactive = score below 0.9.

Key:
[1] = ATG_TAL_CIS: Attagene CIS-FACTORIAL HepG2 Assay for human TAL Basal Promoter (AID 2282966; active = hit-call score of the fitted dose curve at least 0.9, where 1 is the maximum; inactive = score below 0.9;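 note: background control endpoint measuring basal TAL promoter reporter mRNA not a specific factor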); conditions: HepG2 Attagene cis-factorial TAL promoter reporter; actives raise or lower the signal
How it was run: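 After 24 hours of chemical exposure, transfected HepG2 cells yielded RNA that was converted to 6-FAM-labelled, HpaI-digested reporter fragments for capillary electrophoresis. Values derive from bidirectional fitting against DMSO controls.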

[2] = ATG_TGFb_CIS: Attagene CIS-FACTORIAL HepG2 Assay for human Transforming Growth Factor (TGF) (AID 2282967; active = hit-call score of the fitted dose curve at least 0.9, where 1 is the maximum; inactive = score below 0.9); conditions: HepG2 Attagene CIS TGFb reporter, mRNA transcription; actives raise or lower the signal
How it was run: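 Endogenous TGFB1-linked transcription factor activity read as reporter mRNA via RT-PCR and capillary electrophoresis, 24 h after dosing transiently transfected HepG2 cells. Gain or loss of signal fitted relative to DMSO.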

[3] = ATG_M_19_TRANS: Attagene TRANS-FACTORIAL HepG2 Assay for M19 Transcription Factor (Internal Marker) (AID 2282974); conditions: HepG2 Attagene TRANS-FACTORIAL M19 internal marker reporter
How it was run: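 Fluorescence of 6-FAM-labelled reporter cDNA fragments, separated by capillary electrophoresis, served as the readout. These derived from HepG2 cells carrying transfected GAL4-UAS reporter units after 24 h dosing, with DMSO as negative control.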

[4] = target: Oxysterols receptor LXR-alpha (Homo sapiens) (UniProt Q13133); experiment: ATG_LXRa_TRANS: Attagene TRANS-FACTORIAL HepG2 Assay for human Liver X Receptor alpha (LXRa) (AID 2282980); conditions: HepG2 Attagene TRANS reporter, LXRa transactivation
Sequence of Oxysterols receptor LXR-alpha (Homo sapiens) (Q13133 whole entry, looked up, the tested form may be a part): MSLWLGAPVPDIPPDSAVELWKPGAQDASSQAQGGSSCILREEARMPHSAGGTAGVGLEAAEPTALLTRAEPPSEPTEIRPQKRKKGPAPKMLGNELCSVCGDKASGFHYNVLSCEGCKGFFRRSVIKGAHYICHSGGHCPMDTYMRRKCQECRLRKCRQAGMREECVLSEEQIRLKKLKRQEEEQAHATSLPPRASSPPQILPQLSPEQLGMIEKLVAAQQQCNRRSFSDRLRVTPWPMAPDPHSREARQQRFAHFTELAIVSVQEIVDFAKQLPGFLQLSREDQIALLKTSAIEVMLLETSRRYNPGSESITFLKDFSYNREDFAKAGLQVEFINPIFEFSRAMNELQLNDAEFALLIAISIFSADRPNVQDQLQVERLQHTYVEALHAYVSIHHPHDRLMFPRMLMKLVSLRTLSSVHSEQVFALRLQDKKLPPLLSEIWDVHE
How it was run: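 Transfect HepG2 with GAL4-UAS multiplex reporter constructs (TRANS format, chimeric receptor-GAL4); treat 24 h; extract RNA, reverse-transcribe, PCR-amplify, FAM-label, HpaI-digest; resolve fragments by capillary electrophoresis. Upward response vs DMSO.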

[5] = target: Nuclear receptor subfamily 4 group A member 2 (Homo sapiens) (UniProt P43354); experiment: ATG_NURR1_TRANS: Attagene TRANS-FACTORIAL HepG2 Assay for human Nuclear Receptor Related Protein 1 (NURR1) (AID 2282985); conditions: HepG2 Attagene TRANS reporter, mRNA readout
Sequence of Nuclear receptor subfamily 4 group A member 2 (Homo sapiens) (P43354 whole entry, looked up): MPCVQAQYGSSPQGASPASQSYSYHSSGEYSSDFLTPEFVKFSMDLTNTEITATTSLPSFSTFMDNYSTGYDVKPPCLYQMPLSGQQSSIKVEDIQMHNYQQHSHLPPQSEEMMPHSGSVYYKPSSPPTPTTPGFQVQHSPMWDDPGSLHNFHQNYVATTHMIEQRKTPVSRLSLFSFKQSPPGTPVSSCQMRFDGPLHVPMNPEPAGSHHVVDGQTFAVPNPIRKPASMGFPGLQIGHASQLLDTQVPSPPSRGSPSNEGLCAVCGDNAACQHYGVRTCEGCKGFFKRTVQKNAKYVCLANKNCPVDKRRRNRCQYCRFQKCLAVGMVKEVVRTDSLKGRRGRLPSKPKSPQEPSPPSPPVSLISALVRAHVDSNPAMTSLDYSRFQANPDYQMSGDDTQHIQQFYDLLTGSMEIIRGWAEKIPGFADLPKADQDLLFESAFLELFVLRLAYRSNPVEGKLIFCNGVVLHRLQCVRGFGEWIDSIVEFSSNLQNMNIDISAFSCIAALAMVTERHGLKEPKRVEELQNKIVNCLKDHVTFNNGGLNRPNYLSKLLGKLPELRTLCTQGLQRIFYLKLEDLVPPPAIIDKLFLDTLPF
How it was run: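 Endpoint: reporter mRNA increase relative to DMSO. HepG2 cells transfected with reporter units, treated 24 h; RNA processed by RT-PCR, labelling, HpaI digestion and capillary electrophoresis.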

[6] = target: Transcriptional activator Myb (Homo sapiens) (UniProt P10242); experiment: ATG_Myb_CIS: Attagene CIS-FACTORIAL HepG2 Assay for human Myeloblastosis (Myb) Proto-Oncogene Transcription Factor (AID 2282986; active = hit-call score of the fitted dose curve at least 0.9, where 1 is the maximum; inactive = score below 0.9); conditions: HepG2 Attagene CIS-FACTORIAL Myb reporter transcription; actives raise or lower the signal
Sequence of Transcriptional activator Myb (Homo sapiens) (P10242 whole entry, looked up): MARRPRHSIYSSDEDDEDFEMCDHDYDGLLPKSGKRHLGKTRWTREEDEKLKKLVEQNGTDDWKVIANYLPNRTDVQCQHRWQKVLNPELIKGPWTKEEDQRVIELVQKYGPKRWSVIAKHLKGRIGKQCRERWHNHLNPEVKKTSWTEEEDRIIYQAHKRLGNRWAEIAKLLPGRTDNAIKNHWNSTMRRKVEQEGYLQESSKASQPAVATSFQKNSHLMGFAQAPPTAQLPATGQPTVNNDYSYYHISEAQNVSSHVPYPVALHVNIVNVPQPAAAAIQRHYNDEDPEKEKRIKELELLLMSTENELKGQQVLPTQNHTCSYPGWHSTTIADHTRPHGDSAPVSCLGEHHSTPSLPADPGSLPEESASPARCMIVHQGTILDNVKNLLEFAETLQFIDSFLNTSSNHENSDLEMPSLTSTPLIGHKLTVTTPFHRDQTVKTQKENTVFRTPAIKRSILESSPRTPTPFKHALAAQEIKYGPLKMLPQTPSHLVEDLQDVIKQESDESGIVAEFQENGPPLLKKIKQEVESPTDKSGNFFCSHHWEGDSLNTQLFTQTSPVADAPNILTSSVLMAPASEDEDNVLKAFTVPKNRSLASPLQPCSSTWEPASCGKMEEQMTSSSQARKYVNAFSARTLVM
How it was run: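 Reporter transcript levels, quantified by fluorescent RT-PCR and capillary electrophoresis, serve as the read-out. Transfected HepG2 cells carrying cis-promoter reporter units are dosed for 24 hours, and curves are fitted bidirectionally against DMSO controls.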

[7] = target: Nuclear respiratory factor 1 (Homo sapiens) (UniProt Q16656); experiment: ATG_NRF1_CIS: Attagene CIS-FACTORIAL HepG2 Assay for human Nuclear Respiratory Factor 1 (NRF1) Orphan Gene (AID 2282987; active = hit-call score of the fitted dose curve at least 0.9, where 1 is the maximum; inactive = score below 0.9); conditions: HepG2 NRF1 cis-element reporter, Attagene multiplex; actives raise or lower the signal
Sequence of Nuclear respiratory factor 1 (Homo sapiens) (Q16656 whole entry, looked up): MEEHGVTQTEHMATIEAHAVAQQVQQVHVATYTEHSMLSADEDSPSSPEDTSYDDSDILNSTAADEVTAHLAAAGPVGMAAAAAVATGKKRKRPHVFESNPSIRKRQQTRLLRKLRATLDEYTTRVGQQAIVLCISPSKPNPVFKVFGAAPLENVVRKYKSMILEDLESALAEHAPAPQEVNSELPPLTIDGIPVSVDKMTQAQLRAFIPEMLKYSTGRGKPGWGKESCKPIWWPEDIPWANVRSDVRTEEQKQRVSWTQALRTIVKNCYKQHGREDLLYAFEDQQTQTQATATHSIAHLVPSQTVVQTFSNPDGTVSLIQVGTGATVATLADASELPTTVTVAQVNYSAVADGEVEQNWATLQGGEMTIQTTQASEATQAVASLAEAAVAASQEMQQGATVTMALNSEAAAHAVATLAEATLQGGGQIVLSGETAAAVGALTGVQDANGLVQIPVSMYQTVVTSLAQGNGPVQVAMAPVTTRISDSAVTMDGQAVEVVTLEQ
How it was run: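 Multiplexed cis-reporter assay, HepG2 cells, 24 h treatment. Total RNA → oligo(dT) RT → PCR with reporter-specific primers → 6-FAM primer extension → HpaI cut → CE. Bidirectional fit vs DMSO.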

[8] = target: X-box-binding protein 1 (Homo sapiens) (UniProt P17861); experiment: ATG_Xbp1_CIS: Attagene CIS-FACTORIAL HepG2 Assay for human X-box Binding Protein 1 (XBP1) (AID 2282972; active = hit-call score of the fitted dose curve at least 0.9, where 1 is the maximum; inactive = score below 0.9); conditions: HepG2 XBP1 cis-element reporter, Attagene multiplex; actives raise or lower the signal
Sequence of X-box-binding protein 1 (Homo sapiens) (P17861 whole entry, looked up): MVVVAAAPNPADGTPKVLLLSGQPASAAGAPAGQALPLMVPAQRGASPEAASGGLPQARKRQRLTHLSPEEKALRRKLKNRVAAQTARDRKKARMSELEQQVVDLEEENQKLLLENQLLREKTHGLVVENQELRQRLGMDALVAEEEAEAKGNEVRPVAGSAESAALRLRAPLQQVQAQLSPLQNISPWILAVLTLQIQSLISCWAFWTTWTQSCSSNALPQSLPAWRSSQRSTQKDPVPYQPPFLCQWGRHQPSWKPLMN
How it was run: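 Changes in reporter transcript abundance, read by RT-PCR and capillary electrophoresis, reflect endogenous transcription factor activity. Transfected HepG2 cells received compound for 24 hours; DMSO defined baseline for bidirectional analysis.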

[9] = target: Glucocorticoid receptor (Homo sapiens) (UniProt P04150); experiment: ATG_GR_TRANS: Attagene TRANS-FACTORIAL HepG2 Assay for human Glucocorticoid Receptor (GR) (AID 2282978); conditions: HepG2 Attagene TRANS GR reporter, mRNA transcription;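 note: activators score as hits since higher reporter transcript over DMSO is fitted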
Sequence of Glucocorticoid receptor (Homo sapiens) (P04150 whole entry, looked up, the tested form may be a part): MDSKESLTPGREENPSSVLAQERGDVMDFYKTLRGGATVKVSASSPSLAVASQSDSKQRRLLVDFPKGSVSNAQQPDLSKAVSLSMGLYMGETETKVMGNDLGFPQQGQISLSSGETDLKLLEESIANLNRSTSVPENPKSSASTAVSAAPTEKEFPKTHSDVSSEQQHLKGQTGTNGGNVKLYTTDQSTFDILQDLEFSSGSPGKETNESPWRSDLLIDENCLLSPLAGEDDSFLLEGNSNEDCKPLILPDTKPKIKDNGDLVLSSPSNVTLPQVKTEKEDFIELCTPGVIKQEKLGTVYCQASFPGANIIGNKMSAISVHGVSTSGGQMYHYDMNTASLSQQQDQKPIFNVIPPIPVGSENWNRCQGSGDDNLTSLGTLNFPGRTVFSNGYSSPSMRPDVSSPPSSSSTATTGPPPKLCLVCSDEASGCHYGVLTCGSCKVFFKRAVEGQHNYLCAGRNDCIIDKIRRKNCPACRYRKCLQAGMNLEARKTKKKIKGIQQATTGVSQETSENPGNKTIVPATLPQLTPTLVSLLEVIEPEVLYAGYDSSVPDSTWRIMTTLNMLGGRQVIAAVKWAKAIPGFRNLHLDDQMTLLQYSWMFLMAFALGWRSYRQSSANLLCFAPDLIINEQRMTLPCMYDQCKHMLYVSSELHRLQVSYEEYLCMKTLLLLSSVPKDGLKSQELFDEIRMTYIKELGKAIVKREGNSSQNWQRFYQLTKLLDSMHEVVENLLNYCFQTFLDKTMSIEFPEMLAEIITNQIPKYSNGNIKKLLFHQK
How it was run: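 Fluorescent capillary-electrophoresis quantitation of reporter mRNA is the readout, taken 24 h after dosing human HepG2 cells carrying transiently transfected GAL4-UAS reporter units activated by chimeric NR-GAL4 fusions; activity scored as induction over DMSO.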

[10] = target: Oxysterols receptor LXR-beta (Homo sapiens) (UniProt P55055); experiment: ATG_LXRb_TRANS: Attagene TRANS-FACTORIAL HepG2 Assay for human Liver X Receptor beta (LXRb) (AID 2282981); conditions: HepG2 Attagene TRANS GAL4-LXRb reporter, mRNA
Sequence of Oxysterols receptor LXR-beta (Homo sapiens) (P55055 whole entry, looked up, the tested form may be a part): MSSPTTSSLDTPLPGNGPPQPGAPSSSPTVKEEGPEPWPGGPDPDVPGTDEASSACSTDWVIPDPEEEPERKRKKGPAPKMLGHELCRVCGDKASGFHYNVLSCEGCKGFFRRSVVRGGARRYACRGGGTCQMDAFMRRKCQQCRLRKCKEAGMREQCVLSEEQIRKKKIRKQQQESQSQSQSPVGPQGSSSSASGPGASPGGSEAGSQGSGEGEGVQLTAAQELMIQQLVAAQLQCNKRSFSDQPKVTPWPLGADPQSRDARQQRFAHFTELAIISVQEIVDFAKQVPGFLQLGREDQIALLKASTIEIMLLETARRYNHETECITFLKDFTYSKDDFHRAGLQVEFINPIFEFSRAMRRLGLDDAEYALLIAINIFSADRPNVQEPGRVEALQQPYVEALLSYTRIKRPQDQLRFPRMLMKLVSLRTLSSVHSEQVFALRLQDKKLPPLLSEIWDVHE
How it was run: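 Multiplexed reporter assay, HepG2, 24 h dosing. Fluorescence of labelled RT-PCR products after capillary electrophoresis gives transcript level; positive fitting direction relative to DMSO.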

[11] = ATG_M_32_TRANS: Attagene TRANS-FACTORIAL HepG2 Assay for M32 Transcription Factor (Internal Marker) (AID 2282984); conditions: HepG2 Attagene TRANS M32 internal marker reporter
How it was run: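 Internal-marker readout from a multiplexed transcription reporter panel. HepG2 cells were transfected with GAL4-UAS reporter units, treated 24 hours, and reporter transcript levels determined by fluorescence after RT-PCR and capillary separation.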

[12] = ATG_GAL4_TRANS: Attagene TRANS-FACTORIAL HepG2 Assay for GAL4 (Internal Marker) (AID 2282976); conditions: HepG2 Attagene TRANS GAL4 internal marker reporter
How it was run: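 First, HepG2 cells were transfected with reporter units under GAL4-UAS control. Next, they were treated with chemical for 24 h. Finally, RNA was reverse-transcribed, PCR-amplified, FAM-labelled and resolved by capillary electrophoresis, with induction scored against DMSO.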

[13] = target: Hepatocyte nuclear factor 4-alpha (Homo sapiens) (UniProt P41235); experiment: ATG_HNF4a_TRANS: Attagene TRANS-FACTORIAL HepG2 Assay for human Hepatocyte Nuclear Factor 4 alpha (HNF4a) (AID 2282982); conditions: HepG2 HNF4a transactivation reporter, mRNA readout
Sequence of Hepatocyte nuclear factor 4-alpha (Homo sapiens) (P41235 whole entry, looked up, the tested form may be a part): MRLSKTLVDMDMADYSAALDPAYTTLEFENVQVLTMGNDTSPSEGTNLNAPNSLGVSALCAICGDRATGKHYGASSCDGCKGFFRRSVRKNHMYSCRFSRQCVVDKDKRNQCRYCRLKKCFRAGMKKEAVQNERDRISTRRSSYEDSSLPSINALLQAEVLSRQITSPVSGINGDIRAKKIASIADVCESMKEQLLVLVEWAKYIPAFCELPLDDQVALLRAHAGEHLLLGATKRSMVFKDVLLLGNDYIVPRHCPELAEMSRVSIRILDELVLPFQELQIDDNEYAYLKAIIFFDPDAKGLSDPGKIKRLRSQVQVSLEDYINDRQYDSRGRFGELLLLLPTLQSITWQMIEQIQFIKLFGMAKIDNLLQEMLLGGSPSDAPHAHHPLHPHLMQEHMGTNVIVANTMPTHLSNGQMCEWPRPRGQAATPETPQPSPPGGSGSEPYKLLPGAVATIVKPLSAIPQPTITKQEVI
How it was run: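 Endpoint reflects transcriptional activation of a GAL4-UAS reporter by an HNF4a-GAL4 chimera in transfected HepG2 cells, 24 h post-dosing. Fluorescence from RT-PCR products separated by capillary electrophoresis; DMSO baseline.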

[14] = ATG_M_06_TRANS: Attagene TRANS-FACTORIAL HepG2 Assay for M06 Transcription Factor (Internal Marker) (AID 2282983); conditions: HepG2 Attagene TRANS M06 internal marker reporter
How it was run: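 Background control endpoint: reporter mRNA from transiently transfected HepG2 after 24 h dosing, detected by RT-PCR with capillary electrophoresis fluorescence. Analysed for gain versus DMSO.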

[15] = target: Nuclear receptor subfamily 1 group I member 3 (Homo sapiens) (UniProt Q14994); experiment: ATG_CAR_TRANS: Attagene TRANS-FACTORIAL HepG2 Assay for human Constitutive Androstane Receptor (CAR) (AID 2282969); conditions: HepG2 Attagene TRANS-FACTORIAL CAR reporter;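 note: activators raise reporter mRNA above DMSO so AC50 marks induction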
Sequence of Nuclear receptor subfamily 1 group I member 3 (Homo sapiens) (Q14994 whole entry, looked up, the tested form may be a part): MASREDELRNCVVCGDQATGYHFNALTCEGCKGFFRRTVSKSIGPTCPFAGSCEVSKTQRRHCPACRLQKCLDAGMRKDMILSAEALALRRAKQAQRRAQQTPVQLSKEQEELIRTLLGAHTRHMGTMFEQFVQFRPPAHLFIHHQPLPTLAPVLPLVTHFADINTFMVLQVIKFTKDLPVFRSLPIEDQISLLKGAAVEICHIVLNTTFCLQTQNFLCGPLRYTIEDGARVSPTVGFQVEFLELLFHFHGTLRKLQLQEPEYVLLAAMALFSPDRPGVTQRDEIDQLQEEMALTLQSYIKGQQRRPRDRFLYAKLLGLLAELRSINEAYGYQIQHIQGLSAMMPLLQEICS
How it was run: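 Transiently transfected HepG2, multiplex TRANS reporters (CAR-Gal4 chimera driving GAL4-UAS reporter). 24 h dosing. Readout: reporter transcript by RT-PCR + capillary electrophoresis, fluorescence intensity; positive direction vs DMSO.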

[16] = target: Estrogen-related receptor gamma (Homo sapiens) (UniProt P62508); experiment: ATG_ERRg_TRANS: Attagene TRANS-FACTORIAL HepG2 Assay for human Estrogen-Related Receptor gamma (ERRg) (AID 2282977); conditions: HepG2 Attagene TRANS reporter, ERRg transactivation;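 note: hits increase reporter signal over DMSO so potencies reflect activators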
Sequence of Estrogen-related receptor gamma (Homo sapiens) (P62508 whole entry, looked up, the tested form may be a part): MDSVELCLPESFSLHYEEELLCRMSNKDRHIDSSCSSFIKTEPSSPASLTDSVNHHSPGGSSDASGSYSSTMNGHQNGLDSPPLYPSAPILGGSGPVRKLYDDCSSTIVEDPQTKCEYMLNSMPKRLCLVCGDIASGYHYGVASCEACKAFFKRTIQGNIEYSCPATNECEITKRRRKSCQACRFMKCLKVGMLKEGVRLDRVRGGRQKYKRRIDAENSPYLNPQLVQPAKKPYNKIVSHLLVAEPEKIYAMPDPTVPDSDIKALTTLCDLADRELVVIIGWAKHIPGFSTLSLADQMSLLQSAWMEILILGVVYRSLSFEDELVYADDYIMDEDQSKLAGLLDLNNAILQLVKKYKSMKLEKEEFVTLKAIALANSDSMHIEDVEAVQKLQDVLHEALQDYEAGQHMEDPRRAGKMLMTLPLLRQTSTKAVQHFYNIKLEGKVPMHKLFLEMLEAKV
How it was run: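 Exogenous NR-Gal4 chimera activity measured as reporter transcript induction after 24 h in transiently transfected HepG2 cells. RNA reverse-transcribed, PCR-amplified, 6-FAM-labelled and resolved by capillary electrophoresis; increase over DMSO baseline.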

[17] = ATG_VDRE_CIS: Attagene CIS-FACTORIAL HepG2 Assay for human Vitamin D Receptor Element (VDRE) (AID 2282968; active = hit-call score of the fitted dose curve at least 0.9, where 1 is the maximum; inactive = score below 0.9); conditions: HepG2 VDRE cis-reporter transcription, actives raise or lower the signal
How it was run: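 Compounds were applied for 24 h to HepG2 cells transfected with promoter-regulated reporter units. Total RNA was reverse-transcribed, and reporter amplicons were fluorescently labelled and sized by capillary electrophoresis.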

[18] = target: Estrogen receptor (Homo sapiens) (UniProt P03372); experiment: ATG_ERa_TRANS: Attagene TRANS-FACTORIAL HepG2 Assay for human Estrogen Receptor alpha (ERa) (AID 2282970); conditions: HepG2 Attagene TRANS ERa GAL4 reporter, mRNA
How it was run: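 Liver-derived HepG2 cells expressing chimeric nuclear receptor-Gal4 proteins from transient transfection were exposed for 24 hours. Gain of reporter mRNA signal versus DMSO, read by capillary electrophoresis of FAM-labelled PCR products, was recorded.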

[19] = target: Steroid hormone receptor ERR1 (Homo sapiens) (UniProt P11474); experiment: ATG_ERRa_TRANS: Attagene TRANS-FACTORIAL HepG2 Assay for human Estrogen-Related Receptor alpha (ERRa) (AID 2282971); conditions: HepG2 Attagene TRANS reporter, ERRa transactivation
How it was run: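 Reporter transcript induction was quantified by RT-PCR and capillary electrophoresis of FAM-labelled, HpaI-cut products after 24 h treatment of HepG2 cells carrying transiently transfected GAL4-UAS reporter units and an exogenous ERRa-Gal4 fusion; activity scored as increase over DMSO.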

[20] = target: Bile acid receptor (Homo sapiens) (UniProt Q96RI1); experiment: ATG_FXR_TRANS: Attagene TRANS-FACTORIAL HepG2 Assay for Farnesoid X Receptor (FXR) (AID 2282979); conditions: HepG2 Attagene TRANS FXR-GAL4 reporter transcription;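 note: hits raise reporter mRNA above DMSO so AC50 marks FXR activation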
How it was run: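 Transient transfection of HepG2 with multiplexed GAL4-UAS reporter units; exogenous FXR-GAL4 chimera. Dose 24 h → TriZol RNA → oligo(dT) RT → PCR, 6-FAM primer extension, HpaI cut → CE. Gain vs DMSO.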

Measured: AC50

CCC/C=C/C=O
inactive: [1] | [2] | [3] | [4] | [5] | [6] | [7]

CCCCCCCCCCN
inactive: [1] | [2] | [8] | [3] | [9] | [4] | [10] | [11] | [5] | [6] | [7]

O=C(O)c1cccc([N+](=O)[O-])c1
inactive: [1] | [2] | [8] | [12] | [9] | [4] | [13] | [14] | [11] | [6] | [7]

CC1(C)[C@@H]2CC[C@@]1(C)[C@H](O)C2
inactive: [1] | [2] | [8] | [3] | [12] | [9] | [7]

CN1Cc2c(N)cccc2C(c2ccccc2)C1 (stereo not drawn)
inactive: [1] | [2] | [8] | [3] | [12] | [4] | [13] | [5] | [6] | [7]

CC1(C)[C@H]2CC[C@]1(C)[C@H](O)C2
inactive: [1] | [2] | [15] | [8] | [12] | [14] | [11] | [5] | [6] | [7]

C[C@H]1C[C@@H]2[C@H]([C@@H](O)C[C@@]3(C)[C@H]2CC[C@]3(O)C(=O)CO)[C@@]2(C)C=CC(=O)C=C12
inactive: [1] | [2] | [8] | [4] | [10] | [14] | [6] | [7]

CCCCC[Si](OCC)(OCC)OCC
inactive: [1] | [2] | [8] | [12] | [4] | [10] | [14] | [6] | [7]

O=c1[nH]c(=O)n([C@H]2CCCO2)cc1F
inactive: [1] | [2] | [13] | [14] | [5] | [6] | [7]

C=CC(=O)OCCOCCOCC
inactive: [1] | [2] | [3] | [16] | [4] | [13] | [14] | [11]
active: [8] 135 µM

O=C(O)c1cn(-c2ccc(F)cc2)c2cc(N3CCNCC3)c(F)cc2c1=O
inactive: [1] | [2] | [8] | [3] | [12] | [5] | [6] | [7]

NC(=O)Nc1ccc(Cl)cc1
not listed: [2] | [5] | [9] | [10] | [14] | [20]
inactive: all other assays above

CN(C)C(=N)N=C(N)N
inactive: [1] | [2] | [15] | [8] | [3] | [12] | [14] | [11] | [6] | [7]

CCCCCCCCCCCCSC
not listed: [3] | [5] | [7] | [12] | [16] | [17] | [18] | [19]
inactive: all other assays above
